Consider 17 compounds from the supplement of paper PMC10811239.

In this assay the test system is LEGO organoid PTCC (PTEN-/-; TP53-/-; CDKN2A-/-; CDKN2B-/-). The experiment in a line: bioluminescence (viable cell) signal fold change after vs before treatment, normalised to DMSO (ratio); higher = more tumour cell growth / less inhibition. To be noted: 10 µM; treatment time 6 days. The protocol:
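Luc2-labelled iPSC-derived glioblastoma-like organoids (LEGOs, genotypes PT = PTEN-/-;TP53-/-, PTCC = plus CDKN2A/B-/-, PTN = plus NF1-/-) were treated with 10 uM drug for 6 days (applied every other day) at 37 C. Bioluminescence imaging was done before treatment and 2 days after the last dose. BLI signals were normalised to the DMSO control on the same day and then to the pre-treatment signal (N=3).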
Regarding `CCOC(=O)c1cncn1[C@H](C)c1ccccc1` [Etomidate], the bioluminescence was 1.01. In the case of `CN[C@@H]1C[C@H]2O[C@@](C)([C@@H]1OC)n1c3ccccc3c3c4c(c5c6ccccc6n2c5c31)C(=O)NC4` [Staurosporine], the bioluminescence was 0. On to `Cc1n[nH]cc1-c1cc2[nH]c([C@@H]3CC4CCN3CC4)nc(=O)c2s1` [Simurosertib], for which the bioluminescence amounted to 1.46. As for `CCN(C)C(=O)Oc1cccc([C@H](C)N(C)C)c1` [Rivastigmine], the bioluminescence was 0.555.

With `CCC1(c2ccc(N)cc2)CCC(=O)NC1=O` (configuration not stated) [Aminoglutethimide], the bioluminescence worked out at 1.11. Consider `COc1ccc(C(CN(C)C)C2(O)CCCCC2)cc1.Cl` (configuration not stated) [Venlafaxine hydrochloride], for which the bioluminescence turned out to be 0.737. `NCC1(CC(=O)O)CCCCC1` [Gabapentin]: the bioluminescence is 1.26.

For `COc1cc2c(cc1OC)[C@@H]1CC(=O)[C@@H](CC(C)C)CN1CC2.COc1cc2c(cc1OC)[C@H]1CC(=O)[C@H](CC(C)C)CN1CC2` [Tetrabenazine], the bioluminescence was determined as 1.1. For `CC[C@@H](C(N)=O)N1CCCC1=O` [Levetiracetam] the value was 1.07; for `O=C(O)CCCc1ccc(N(CCCl)CCCl)cc1` [Chloroambucil], 1.06; for `NCC(CC(=O)O)c1ccc(Cl)cc1` (configuration not stated) [Baclofen], 0.877. Regarding `CC(C)c1cccc(C(C)C)c1O` [Propofol], the bioluminescence was 0.675. With `Cc1cccc([C@H](C)c2cnc[nH]2)c1C.Cl` [Dexmedetomidine HCl], the bioluminescence came to 1.39. On to `CN(C)C(=O)Oc1ccc[n+](C)c1.[Br-]` [Mestinon], for which the bioluminescence was 1.67. On to `CC(C)C[C@H]1C(=O)N2CCC[C@H]2[C@]2(O)O[C@](NC(=O)[C@@H]3C[C@@H]4c5cccc6[nH]cc(c56)C[C@H]4N(C)C3)(C(C)C)C(=O)N12.CC(C)[C@@]1(NC(=O)[C@@H]2C[C@@H]3c4cccc5[nH]cc(c45)C[C@H]3N(C)C2)O[C@@]2(O)[C@@H]3CCCN3C(=O)[C@H](Cc3ccccc3)N2C1=O.CC(C)[C@H]1C(=O)N2CCC[C@H]2[C@]2(O)O[C@](NC(=O)[C@@H]3C[C@@H]4c5cccc6[nH]cc(c56)C[C@H]4N(C)C3)(C(C)C)C(=O)N12.CCC(C)[C@H]1C(=O)N2CCC[C@H]2[C@]2(O)O[C@](NC(=O)[C@@H]3C[C@@H]4c5cccc6[nH]cc(c56)C[C@H]4N(C)C3)(C(C)C)C(=O)N12.CS(=O)(=O)O` [Dihydroergotoxine mesylate], for which the bioluminescence was determined as 1.82.

On to `Cl.Cn1c(CCCC(=O)O)nc2cc(N(CCCl)CCCl)ccc21` [Bendamustine hydrochloride], for which the bioluminescence was 0.752. `CCN(C)C(=O)Oc1cccc([C@H](C)N(C)C)c1.O=C(O)[C@H](O)[C@@H](O)C(=O)O` [Rivastigmine tartrate]: the bioluminescence was 0.566.
